# Source: PubChem BioAssay AID1347155 (National Center for Advancing Translational Sciences (NCATS), 2019)
# Inconclusive results are not listed. Unmarked numbers belong to inactive results. Activity calls are given as the source filed them. Calls follow the shape of the dose curve; as a rule, active = well fitted inhibition curve with a large enough effect; inconclusive = small, poorly fitted or top-dose-only effect; inactive = no such curve, though single readings can be large or run the other way.
# Test system: Zika virus NS2B-NS3 protease (linked)
# Test: Optimization screen NINDS Rhodamine qHTS for Zika virus inhibitors: Linked NS2B-NS3 protease assay
# Settings: fluorogenic rhodamine substrate; series mostly up to 105 µM; activity change, negative = inhibition: at the top concentration
# Excerpt: Avindra Nath, Ph.D., National Institute of Neurological Disorders and Stroke (NINDS), Bethesda, MD
# Radhakrishnan Padmanabhan, Ph.D., Georgetown University (GU), Washington D.C.
# Zika Virus causes congenital defects, including microcephaly and is associated with Guillain-Barre syndrome, eningoencephalitis and myelitis in infected adult. […] Using a target-based approach, we hope to establish a screening paradigm to uncover novel, cell-active NS2B-NS3 protease (Zika Virus) specific inhibitors from NCATS' collection of small molecules using qHTS.
# Four assay panel was created to identify potential Zika Virus inhibitors. Namely, (1) GU unlinked NS2B-NS3 AMC tagged protease qHTS, (2) GU unlinked NS2B-NS3 Rhodamine tagged protease qHTS, (3) NINDS linked NS2B-NS3 AMC tagged protease qHTS, (4) NINDS linked NS2B-NS3 Rhodamine tagged protease qHTS. Active compounds were re-acquired and re-screened to confirm inhibition. Inhibitors were further screened against various confirmatory and counterscreens in dose response format.
# Early Translation Branch (ETB)
# National Center for Advancing Translational Sciences (NCATS), Rockville, MD
# National Institute of Health (NIH), Bethesda, Maryland
# For the linked assay, Nath lab (NINDS) provided the purified linked NS2B-NS3 protease which is consists of hydrophilic domain of NS2B linked to the NS3 protease domain by a flexible (-GGGGSGGGG-) linker. Control compound aprotinin is obtained from Thermo Scientific (#78432; Waltham, Massachusetts). Rhodamine110 substrate ([N-Cbz]-Nle-Lys-Arg-Arg-Rhod110-Arg-Arg-Lys-Nle-[N-Cbz]) was purchased from either Genscript or Bachem.
# 1536-well Protease (Rhodamine110 Substrate) Assay:
# Briefly, 3 microL of enzyme (25 nM final concentration), in assay buffer (10 mM Tris-HCl pH 8.0 with 0.01% Tween 20) were dispensed into a 1,536-well solid-bottom black plate (Greiner Bio One, Monroe, NC). Twenty-three nL of compounds (final concentration range 7.28 nM to 114 microM) or control Aprotinin (final concentration range 3.47 nM to 114 microM) were transferred via Wako Pin-tool (Wako Automation, Richmond, VA). Samples were incubated (room temperature, protected from light) for 15 minutes followed by a 1 microL Rhodamine110 substrate addition (1.5 microM final concentration). Plates were then immediately read on a ViewLux High-throughput CCD imager (PerkinElmer, Waltham, MA) equipped with FITC fluorescence optics (480(20) nm excitation, 540(25) nm emission), then incubated (room temperature, protected from light) for 15 minutes (~15% conversion). The change in fluorescence intensity over the 15-minute reaction period was normalized against no-inhibitor and no-enzyme controls and the resulting percent inhibition data were fitted to a 4-parameter Hill equation. Aprotinin was used as intraplate control.
SMILES,Potency,"activity change, negative = inhibition [%]"
O=C(Nc1ccc([N+](=O)[O-])cc1Cl)c1cc(Cl)ccc1O,9.87 µM (active),
CC=CCC(C)C(O)C1C(=O)NC(CC)C(=O)N(C)CC(=O)N(C)C(CC(C)C)C(=O)NC(C(C)C)C(=O)N(C)C(CC(C)C)C(=O)NC(C)C(=O)NC(C)C(=O)N(C)C(CC(C)C)C(=O)N(C)C(CC(C)C)C(=O)N(C)C(C(C)C)C(=O)N1C (stereo not drawn),,23.1
S=c1nc[nH]c2nc[nH]c12,inactive,
